Bioassay records as filed in PubChem.
Shown are actives, neighbours in structure and some others; about 2.1% of the full set was active somewhere.
ERAP1 inh – ERAP1 (human) enzyme inhibition; AID 652197; 0.15% of 340,000 active; inhibition, % at 10.7 µM; Q9NZ08; recombinant ERAP1, Leu-AMC fluorescence, 60 min;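 active = mean replicate inhibition of at least 30%, or all replicates individually reaching that 30% level; inactive = mean below 30% and not every replicate reaching it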;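 also: 0% = neutral control wells and 100% = L-leucinethiol positive control wells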
rRNA inh HTS – inhibits bacterial ribosomal RNA function over humanized ribosomes | GFP signal change (wild-type ribosome), % (concentration not given with the values) | 1.6% of 350,000 active | E. coli WT GFP vs humanized-ribosome RFP mutants, fluorescence, 24 h; active compounds read low; DMSO median 0, no signal -100;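 active = significant combined selectivity score with lowered wild-type GFP, culture density cut under 30%, mutant RFP and density less affected; inactive = any of these conditions unmet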
PvdQ acylase – P. aeruginosa PvdQ acylase inhibition. AID 488965. inhibition, % at 10 µM. purified PvdQ acylase, fluorescence plate reader. 0.063% of 340,000 active; in the data active = inhibition above about 30%, passing the limit was not always enough; inconclusive = no clear call, values can overlap the other calls;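 also: 0% = vehicle neutral wells and 100% = reference inhibitor wells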
F508del corr – correctors of CFTR F508del function in bronchial epithelial cells; activity (quench increase), % at 7.58 µM; AID 720511; 0.36% of 350,000 active; CFBE cells, YFP halide quenching; stimulated with forskolin plus potentiator P3; % fluorescence drop versus neutral controls;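 active = mean added fluorescence quench of at least 8% versus neutral control, with both replicates also reaching 8%; inconclusive = only one of the mean or replicate conditions met; inactive = mean below 8% and not both replicates reaching 8%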;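 also: cells transiently co-express mutant CFTR-F508del with the halide-sensitive YFP; corrector assay measuring rescue of mutant channel to the surface after 24 h compound exposure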
ARNT-TACC3 inh – disruptors of human ARNT/TACC3 interaction | 0.66% of 390,000 active | inhibition, % at 9.99 µM | AlphaScreen His-ARNT PAS-B/GST-TACC3 binding, luminescence; TACC3 fragment carries E629A point mutation;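 active = mean inhibition of replicates at least 50% and at least half of replicates each reaching 50%; inconclusive = half or more replicates reach 50% but mean below 50%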;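 also: 0% = complete ARNT plus TACC3 wells and 100% = ARNT alone without TACC3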
AID977621 – wild-type E. coli growth inhibition versus H69 humanized strain – H69 mutant RFP, wild-type GFP, cherry-pick, dose response | shares compounds with rRNA inh HTS | fluorescence, 24 h | activity change, negative = inhibition at 50 µM | 1,900 tested, under 10 active | AID 977621;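 active = Wild-type ribosome reporter drop at least double the humanized mutant ribosome reporter drop, growth loss under a set limit; inconclusive = no clear call, values can overlap the other calls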;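 also: wild-type GFP and H69 mutant RFP strains grown together 50/50 in each well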
AID977628 – E. coli growth inhibition, wild-type GFP versus h24 humanized RFP strain, dose response, h24 mutant RFP vs wild-type GFP, cherry-pick; shares compounds with rRNA inh HTS; E. coli WT GFP strain growth, fluorescence, 24 h; activity change, negative = inhibition at 50 µM; 1,900 tested, under 10 active; AID 977628;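 active = compound lowering the normal-ribosome reporter at least twice as much as the humanized-ribosome reporter, growth loss under a set limit; inconclusive = no clear call, values can overlap the other calls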;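 also: wild-type GFP and h24 humanized RFP strains co-cultured 1 to 1 per well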
* hit, by the source's call; ? = inconclusive; . = no result shown.

SMILES	ERAP1 inh	rRNA inh HTS	PvdQ acylase	F508del corr	ARNT-TACC3 inh	AID977621	AID977628
Cc1ccc(C(=O)NCC#N)cc1	0	2	-16	0	-13	.	.
Cc1ccc(Cc2c(-c3cccc(Br)c3)nc3ccc(C)cn23)cc1	.	-27*	.	3	.	0.33	-9
C[C@@H]1CCCCO[C@H](CN(C)C)[C@H](C)CN([C@H](C)CO)C(=O)c2cc(N(C)C)ccc2O1	.	2	.	-1	.	.	.
O=C(NC[C@H]1[C@H](c2ccccc2)[C@@H](CO)N1Cc1ccccn1)C1CC1	-2	1	.	2	12	.	.
CCCCc1cc2c(cc1NC(=O)CN1CCCCC1)OCCO2	-1	-18*	-17	-3	-18	.	-10
COc1ccc(-n2nc3cc(N)c(Br)cc3n2)cc1	-3	-27*	-12	-5	9	-1.5	-11
O=C(Cc1ccncc1)N1CC(=O)N2[C@H](C1)[C@@H](c1ccc(Br)cc1)[C@@H]2CO	1	6	.	-2	.	.	.
Cc1ccc2oc(C(=O)N(C)Cc3ccc(C)o3)c(C)c2c1	2	-30*	-4	-2	-6	-5.2	-3.4
Cc1[nH]c(=O)[nH]c(=O)c1/C=N/NC(=O)[C@H](CC(C)C)NC(=O)OC(C)(C)C	.	.	-13	.	24	.	.
O=C(Nc1ccc(Cl)cn1)c1ccc([N+](=O)[O-])o1	-3	-21*	18	-3	0	-14	-12
c1ccc(Cc2nc3ccccc3s2)cc1	-1	-18*	-6	1	-6	.	-12
COc1ccc(CN(C)C(=O)c2cc(-c3ccc(OC)c(OC)c3)nc3ccccc23)c(OC)c1	-7	-23*	-6	3	-5	-3.3	-3.5
COc1ccc(-c2csc(C)n2)cc1Br	1	-29*	1	1	0	-17	-13
COCc1cc(C)nc(SCC[N+](C)(C)CC(=O)c2ccc(Br)cc2)c1C#N	3	-30*	-18	1	2	.	-16
N#Cc1ccsc1NC(=O)CSc1nnc(NC2CC2)s1	-5	-12*	.	2	.	-13	-8.7
Cc1ccc(S(=O)(=O)N(C)C[C@@H]2OCCCC[C@H](C)Oc3ccc(NS(=O)(=O)c4ccc(F)cc4)cc3C(=O)N([C@H](C)CO)C[C@@H]2C)cc1	0	0	.	-3	4	.	.
Cc1ccc(-c2csc3nc[nH]c(=O)c23)c(C)c1	0	-14	-27	-7	.	.	.
CCOC(=O)CCC(=O)O[C@H]1[C@H](O[C@@H]2[C@@H](C)[C@H](O[C@H]3C[C@@](C)(OC)[C@@H](O)[C@H](C)O3)[C@@H](C)C(=O)O[C@H](CC)[C@@](C)(O)[C@H](O)[C@@H](C)C(=O)[C@H](C)C[C@@]2(C)O)O[C@H](C)C[C@@H]1N(C)C	-4	.	-7	0	2	.	.
Cc1ccccc1-n1ncc2c1CC(C)(C)CC2NC(=O)CCN1Cc2ccccc2C1=O (stereo not given)	0	-24*	-7	-1	-1	-11	.
O=C1c2ccccc2NC(c2cccc(F)c2)N1Cc1ccco1 (stereo not given)	-1	-33*	-3	-2	-4	-4.2	-3.1
C[C@@H]1CN([C@@H](C)CO)C(=O)Cc2cc(NC(=O)CCC(F)(F)F)ccc2O[C@H]1CN(C)S(=O)(=O)c1ccc(Cl)cc1	-2	-1	.	1	4	.	.
Cc1noc(C)c1NC(=O)N[C@@H]1C=C[C@H](CC(=O)Nc2ccc(-c3ccccc3)cc2)O[C@H]1CO	-1	-1	.	2	-1	.	.
O=C(O)c1cc2ccc3ccccc3c2[nH]1	4	-26*	-2	3	3	-5.3	.
N#Cc1nc(-c2ccco2)oc1NCc1ccccc1Cl	-7	-27*	.	-33	.	-4.4	-12
Cc1ccc(S(=O)(=O)Nc2ccc3c(c2)C(=O)N([C@@H](C)CO)C[C@H](C)[C@H](CN(C)C(=O)C2CCCCC2)OCCCC[C@H](C)O3)cc1	3	-1	.	3	-3	.	.
SMILES	ERAP1 inh	rRNA inh HTS	PvdQ acylase	F508del corr	ARNT-TACC3 inh	AID977621	AID977628
CC(C)(C)C1CCC(C(=O)OCC(=O)N2CCN(C(=O)c3ccco3)CC2)CC1 (stereo not given)	-2	-22*	-13	-2	-7	-5	-5.6
COC(=O)C[C@H]1CC[C@H]2[C@@H](COc3ccc(NC(=O)c4cccc(Cl)c4)cc3C(=O)N2C)O1	1	-1	.	-4	.	.	.
CC=Cc1ccc2n(c1=O)C[C@H]1[C@H](CO)[C@@H](C(=O)N(C)C)N(C(=O)CC)[C@@H]21 (mixture of isomers)	.	0	.	0	.	.	.
Cc1cccc(OCc2nc(C#N)c(N3CC(C)CC(C)C3)o2)c1 (stereo not given)	.	-9	-8	3	18	.	.
CCc1cc2c(=O)n(Cc3ccccc3)c(SC3CCOC3=O)nc2s1 (stereo not given)	1	-24*	-17	2	6	-17	.
C[C@H](CO)N1C[C@H](C)[C@H](CN(C)C(=O)Nc2ccccc2)Oc2ccc(NS(=O)(=O)c3ccccc3)cc2C1=O	-2	3	.	2	-4	.	.
CCOC(=O)c1cc2nc(-c3ccccc3)cc(C)n2n1	3	-29*	-16	-3	-6	-19	?
C[C@@H]1CN([C@@H](C)CO)C(=O)c2cccc(NC(=O)C3CCOCC3)c2O[C@@H]1CN(C)S(=O)(=O)c1cccs1	7	-1	.	-1	-7	.	.
C[C@@H]1CCCCO[C@H](CN(C)C(=O)C2CCCCC2)[C@H](C)CN([C@@H](C)CO)C(=O)c2cc(NC(=O)NC3CCCCC3)ccc2O1	-5	-1	.	1	.	.	.
O=C(C(=O)N1CCC(CNS(=O)(=O)c2ccc(F)cc2)CC1)c1cc2ccccc2o1	-1	-9	.	-2	.	.	.
C[C@@H]1CCCCO[C@@H](CN(C)C(=O)CCCN(C)C)[C@H](C)CN([C@@H](C)CO)C(=O)c2cc(NC(=O)Nc3cccc4ccccc34)ccc2O1	2	0	.	0	5	.	?
CN(c1ccccc1)c1ccc(/C=C(/CCC(=O)O)c2nc3ccccc3s2)cc1[N+](=O)[O-]	0	-33	18	0	7	.	.
O=C(NC[C@@H]1CC[C@@H]2[C@@H](CN2S(=O)(=O)c2ccccc2[N+](=O)[O-])O1)Nc1ccccc1	1	.	.	-1	.	.	.
COc1ccc2c3c(n(C)c2c1)[C@H](CO)N(C(=O)c1ccc(F)cc1)CC31CN(C(C)=O)C1	.	0	.	.	.	.	.
O=C(Nc1cccnc1)c1ccc([N+](=O)[O-])o1	-1	-19*	24	-1	12	.	?
CO[C@@H]1CN(C)C(=O)c2ccc(NC(=O)Nc3cccc(F)c3)cc2OC[C@H](C)NC[C@H]1C	-13	-3	.	0	6	.	.
C[C@H](CO)N1C[C@H](C)[C@H](CN(C)CC2CC2)Oc2ccc(NS(=O)(=O)c3cn(C)cn3)cc2CC1=O	1	0	.	1	-4	.	.
O=C(c1cccc2ccccc12)C1CCCN(C(=O)CCc2cnccn2)C1 (stereo not given)	9	-21*	-8	3	3	-11	-12
